Screens as filed in PubChem.
A selection: hits, their analogues and other compounds. The true share with any hit is near 2.4%.
Pol beta inh = inhibitors of human DNA polymerase beta; P06746; Pol beta primer extension/strand displacement, fluorescence kinetic; Potency, µM (titrated, usually from 114 µM), most hits filed as inhibitors; hit rate 1.3% among 340,000; AID 485314
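10 nM enzyme + cpd, 15 min RT; start with substrate 50 nM final; read 0 min and after 10 min RT. Corrected, normalized data; 4-parameter Hill curve fit.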
WRN helicase inh = WRN helicase (human) inhibition; Potency, µM (highest dose often 114 µM), actives largely listed as inhibitors; Q14191; hit rate 0.46% among 360,000; WRN helicase unwinding, fluorescent forked duplex, kinetic; also: nearly all actives have a fitted effect of over 55% in size
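Screening of the MLSMR collection measured strand separation of a quenched forked DNA duplex (100 nM) by 20 nM WRN with 2 mM ATP, all final. Compounds were preincubated with enzyme 15 min at room temperature.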
POLK inh = inhibitors of human DNA polymerase kappa. purified Pol kappa, fluorescent DNA synthesis assay, 10 min. hit rate 0.53% among 400,000. AID 588579. Potency, µM (series often up to 107 µM), usual class: inhibitors. Q9UBT6
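Kinetic fluorescence screen: compound preincubated 15 min RT with 10 nM enzyme; 50 nM substrate (final) initiates; reads at 0/10 min.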
POLH inh = blocks human DNA polymerase eta activity. recombinant Pol eta, fluorescent DNA replication assay. Potency, µM (highest dose often 114 µM), actives largely listed as inhibitors. hit rate 1.2% among 390,000. AID 588591
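Pol eta at 10 nM preincubated with compounds 15 min at room temperature; reaction started with fluorescent substrate (50 nM final) and read kinetically at 0 and 10 min.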
FEN1 inhibitor = blocks human flap endonuclease 1 | Recombinant FEN1 flap cleavage, fluorescence, 15 min | Potency, µM (series often up to 114 µM), most hits filed as inhibitors | AID 588795 | hit rate 0.35% among 390,000 | P39748; also: nearly all actives have a fitted effect of over 65% in size
Target sequence (P39748 whole entry, looked up): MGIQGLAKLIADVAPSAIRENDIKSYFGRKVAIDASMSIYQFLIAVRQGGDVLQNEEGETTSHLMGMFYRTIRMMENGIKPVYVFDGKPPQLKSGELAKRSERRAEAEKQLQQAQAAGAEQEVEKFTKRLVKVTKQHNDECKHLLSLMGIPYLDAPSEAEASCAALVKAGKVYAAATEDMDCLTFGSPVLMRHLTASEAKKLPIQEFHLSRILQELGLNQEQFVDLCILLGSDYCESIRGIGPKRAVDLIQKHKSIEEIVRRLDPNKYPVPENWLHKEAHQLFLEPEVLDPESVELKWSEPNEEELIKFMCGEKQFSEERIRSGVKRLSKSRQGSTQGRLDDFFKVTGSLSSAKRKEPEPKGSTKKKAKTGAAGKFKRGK
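Enzyme 10 nM, 15 min RT preincubation with compound; start with substrate 50 nM final; reads at 0 and 15 min; qHTS titration, four-parameter Hill fit.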
POLI inh = DNA polymerase iota (human) inhibition | Pol iota fluorescent replication assay, 10 min | Potency, µM (highest dose often 115 µM), hits mostly inhibitors | hit rate 1% among 390,000 | AID 588590
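Pol iota at 10 nM preincubated 15 min with compounds at room temperature; reaction started with fluorescent substrate, 50 nM final. Fluorescence read kinetically at 0 and 10 min; buffer-only wells as negative control.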
Hits are given with their value; – = inactive; ? = inconclusive; · = not tested or not shown; [ ] = dose if it differs, or a comment. Calls follow the shape of the dose curve; as a rule, active = well fitted curve in the direction sought with a large enough effect; inconclusive = small, poorly fitted or top-dose-only effect, or another doubt; inactive = no such curve, though single readings can be large; an effect the other way counts as inactive or inconclusive.

SMILES | Pol beta inh | WRN helicase inh | POLK inh | POLH inh | FEN1 inhibitor | POLI inh
C=C1CN(C(C(=O)OC)C(C)C)S(=O)(=O)c2ccc(F)cc21 (configuration not stated) | · | · | – | · | – | –
Cc1cc(SCC(=O)c2cccc([N+](=O)[O-])c2)nc(=O)[nH]1 | – | –[11.6 µM] | 79.4µM | 20µM | ? | ?
Cc1ccccc1OCC(=O)NCC(C)NC(=O)COc1ccccc1C (configuration not stated) | · | · | – | · | – | –
O=C(O)c1ccc(NC(CSCc2ccc(F)cc2)C(=O)O)c([N+](=O)[O-])c1 (configuration not stated) | – | – | – | – | – | 79µM
CSc1nc(=S)c2[nH]c(=S)[nH]c2[nH]1 | – | 50µM | – | – | – | 14µM
CN(C)c1ccc(/C=C(\C#N)C(=O)NCc2ccco2)cc1 | 56µM | · | · | · | · | ·
C/C(=N\OCC(=O)OC(C)C(=O)Nc1ccc(C)c(S(=O)(=O)N2CCOCC2)c1)c1ccc2c(c1)OCO2 (configuration not stated) | · | –[11.6 µM] | – | 56µM | – | ?
Cc1ccc(S(=O)(=O)N2CC=C(c3ccc(F)cc3)CC2)cc1 | – | – | – | – | – | –
Cc1ccc(CS(=O)Cc2ccc(C(=O)NCc3ccc4c(c3)OCO4)o2)cc1 (configuration not stated) | – | – | – | – | – | –
CN(C1CCCCC1)S(=O)(=O)c1cc2c3c(c1)CCN3C(=O)CC2 | · | – | – | – | – | –
c1cncc(-c2nc(NCCN3CCOCC3)c3ccccc3n2)c1 | · | · | – | · | · | ·
O=C(Cc1cccc2ccccc12)N/N=C/c1ccc(OC(=O)/C=C/c2ccco2)cc1 | 10µM | – | ? | ? | – | ?
Cc1cc(C)cc(C(=O)C[n+]2cccc(Br)c2)c1 | · | · | – | · | – | –
N#C/C(=C\c1ccc(-c2ccc(C(=O)O)cc2)o1)C(=O)NCC1CCCO1 (configuration not stated) | 15.8µM | – | ? | 12.6µM | – | ?
CCCCS(=O)(=O)/C=C\C=C/S(=O)(=O)CCCC | ? | 44.7µM | – | ? | – | ?
Cc1cc(NC(=O)C2CC=CCC2C(=O)O)no1 (configuration not stated) | 22µM | – | – | ? | – | –
COc1ccc(NC(=O)Cn2c(=O)n(CCCCCC(=O)NCc3ccc4c(c3)OCO4)c(=O)c3sccc32)cc1Cl | – | · | – | – | 89.1µM | –
O=C(O)c1ccc(-n2ncc3c2/C(=C/c2cccc([N+](=O)[O-])c2)CC3)cc1 | – | – | – | 50µM | – | ?
CCC(C(=O)NCc1ccco1)n1nc(-c2ccc(OC)cc2)ccc1=O (configuration not stated) | 45µM | –[11.6 µM] | ? | ? | – | ?
CCOC(=O)c1sc2nc3c(SCCC#N)cc(C(=O)c4cc(F)ccc4O)cn3c(=O)c2c1C | – | – | – | – | – | –
C=C1C=C(C)n2ncc(C(=O)Nc3ccccc3C(=O)OC)c2N1 | · | · | – | · | – | –
CC(=O)N1CCc2cc(S(=O)(=O)NC(Cc3ccccc3)C(=O)Nc3cccc(C)c3)ccc21 (configuration not stated) | – | · | – | – | – | –
CCn1nc([N+](=O)[O-])c2c(-c3nc4ccccc4o3)c(N)n(CCCOC)c2c1=O | ? | 31.6µM | – | ? | – | –
O=C(Cn1ncc(Cl)c(Cl)c1=O)Nc1ccc2c(c1)OCO2 | · | –[11.6 µM] | – | ? | – | ?
CN(C)CCCN1C(=O)c2cccc3c(Br)ccc(c23)C1=O | ? | – | – | – | 18µM | ?
SMILES | Pol beta inh | WRN helicase inh | POLK inh | POLH inh | FEN1 inhibitor | POLI inh
COC(=O)C1=C(C)N(C)C(=O)NC1c1cc2c(cc1[N+](=O)[O-])OCO2 (configuration not stated) | ? | – | – | – | – | ?
O=c1[nH]c(=O)n(Cc2ccccc2)c2nc(-c3cccs3)n(CCO)c12 | 35µM | – | – | – | – | –
Cc1sc2nc(CN3CCCCC3)nc(Nc3ccc4c(c3)OCCO4)c2c1C | 79µM | – | – | – | – | –
Oc1cccc(/C=N/c2c(-c3ccco3)nc3ccccn23)c1 | – | – | – | – | – | 25µM
Cc1ccc2nc(COc3ccccc3NC(=O)c3ccc(F)cc3)cc(=O)n2c1 | ? | · | – | – | – | 89µM
Cc1ccc(C2=Nc3ccccc3N(CC(=O)Nc3ccccc3C)C(=O)C2)cc1C | – | · | – | – | – | –
COc1ccc(C2C(C(=O)Nc3ccccc3)=C(C)Nc3nc(-c4ccccc4Cl)nn32)cc1OC (configuration not stated) | – | · | – | – | – | –
O=C(CC1SC(=O)N(c2ccccc2)C1=O)Nc1ccccc1 (configuration not stated) | – | 40µM | – | – | – | ?
COC(=O)c1ccc(S(=O)(=O)N2CCCCCC2)cc1 | – | – | – | – | – | –
Cc1ccc(-n2c(Cl)c(Cl)nc(Cl)c2=O)cc1 | – | 22µM | – | – | – | –
CCc1sc(-c2cc3cccc(OC)c3oc2=O)nc1-c1ccccc1 | · | · | – | · | – | –
Cc1c(C(=O)OCC(=O)NCC2CCCO2)cccc1[N+](=O)[O-] (configuration not stated) | – | – | – | – | – | –
COc1ccc(NC2CCCN(C(=O)c3csc(C(C)C)n3)C2)cc1OC (configuration not stated) | – | – | – | – | – | –
Cc1csc(NCC(=O)c2c(C)[nH]c3ccccc23)n1 | · | · | – | · | – | –
O=C(CCl)N1c2ccccc2Sc2ccc3ccccc3c21 | · | – | · | 14.1µM | · | ·
COc1cccc(C(c2c(C)[nH]n(-c3ccccc3)c2=O)c2c(C)[nH]n(-c3ccccc3)c2=O)c1O | – | –[11.6 µM] | – | – | – | 1µM
O=[N+]([O-])c1cnc(Sc2ccncn2)s1 | – | – | – | – | – | ?
O=C(N/N=C/c1c[nH]c2ccccc12)c1sc2ccccc2c1Cl | – | – | – | – | – | –
O=C(O)C1CCNCC1 | – | · | – | – | · | –
CCCC1=Nc2cc(C(=O)NCCc3ccccc3)ccc2Sc2ccc(C)cc21 | – | · | ? | ? | 79.4µM | ?
CCn1c(CSc2nnc(-c3ccncc3)n2C)nc2cc(C(=O)O)ccc21 | – | 71µM | – | – | ? | 25µM
Cc1ccc2nc(-c3ccc(N4C(=NC(=O)CCC(=O)O)SC5CS(=O)(=O)CC54)cc3)sc2c1 (configuration not stated) | ? | ? | ? | 3.5µM | – | ?
COc1ccc(CNc2ncnc3nc[nH]c23)cc1OC | · | · | – | · | – | –
Cc1cc(N)ccc1N1CCCC1 | – | 50µM | – | – | 40µM | ?
COc1cc(OC)c(NC(=O)c2cn(C)c(=O)c3cc(OC)c(OC)cc23)cc1Cl | – | · | – | 56µM | – | –
COc1ccc(Br)cc1/C=C(\C(=O)O)c1ccc(S(=O)(=O)N2CCCC2)s1 | · | ? | ? | 22.4µM | – | ?
